Screening data as filed in PubChem BioAssay.
Hits are enriched below; roughly 0.7% of the tested compounds scored in any of these assays.
Mtb hypoxia inh: inhibitors of hypoxia-regulated fluorescent reporter in Mycobacterium tuberculosis | M. tuberculosis hypoxia-regulated fluorescent reporter, fluorescence | fluorescence inhibition, % (test concentration not listed) | hit rate 0.1% among 300,000; in the data active means fluorescence inhibition mostly above about 23%, no sharp cut-off; inactive means mostly below about 17%
SARS 3CLpro inh: SARS-CoV 3CLpro protease inhibition; recombinant SARS-CoV 3CLpro, quenched FRET peptide cleavage; inhibition, % at 6 µM; hit rate 0.14% among 290,000; in the data active means inhibition above about 12%
FadD28 FP inh: blocks FadD28 binding to the bisubstrate probe. hit rate 0.22% among 360,000. inhibition, % at 12.5 µM. fluorescence polarization; in the data active means inhibition above about 8.5%, passing the limit was not always enough
BioA inh: blocks M. tuberculosis BioA enzyme activity. hit rate 0.096% among 360,000. inhibition, % at 9.99 µM. purified M. tuberculosis BioA enzyme, plate reader; in the data active means inhibition above about 40%
DUSP3 inh: inhibitors of human VHR1 phosphatase (DUSP3) | hit rate 0.52% among 290,000 | recombinant VHR phosphatase, pNPP absorbance | inhibition, % at 13.3 µM; in the data active means inhibition above about 50%
Target sequence (P51452 whole entry, looked up): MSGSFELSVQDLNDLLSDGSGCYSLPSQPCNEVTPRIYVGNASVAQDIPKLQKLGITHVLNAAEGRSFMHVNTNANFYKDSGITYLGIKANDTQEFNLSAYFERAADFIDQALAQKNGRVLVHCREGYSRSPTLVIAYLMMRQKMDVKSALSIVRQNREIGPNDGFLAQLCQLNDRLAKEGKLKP
Numbers stand for hits.

For Cc1ccc(N2C(=O)C(=CN3CCN(C(=O)c4ccco4)CC3)C(=O)NC2=S)cc1C the results were Mtb hypoxia inh inactive.
`O=C(Nc1ccccc1-c1nc2ccccc2[nH]1)c1ccc(S(=O)(=O)N2CCCCC2)cc1` gave Mtb hypoxia inh inactive, SARS 3CLpro inh inactive, FadD28 FP inh inactive, BioA inh inactive and DUSP3 inh 50.
O=C(Cn1ncc2c([nH]c3ccccc32)c1=O)Nc1cccnc1 was read as Mtb hypoxia inh inactive, SARS 3CLpro inh inactive, FadD28 FP inh inactive, BioA inh inactive and DUSP3 inh inactive.
COc1ccccc1C(=O)c1nc2ccccc2n1C was read as Mtb hypoxia inh inactive, SARS 3CLpro inh inactive, FadD28 FP inh inactive and DUSP3 inh 58.2.
`N#Cc1ccccc1NC(=O)COC(=O)c1ccc(F)cc1F` gave Mtb hypoxia inh inactive, SARS 3CLpro inh inactive, FadD28 FP inh inactive, BioA inh inactive and DUSP3 inh 53.
Screening CC=C(C)C(=O)Nc1cccc(C2=NOC3(C2)CC(C(N)=O)N(C(=O)c2ccccc2)C3)c1 (centres undefined) returned Mtb hypoxia inh inactive.
Cc1[nH]n(-c2ccccc2)c(=O)c1C(c1ccccc1[N+](=O)[O-])C(C#N)C#N (centres undefined) was read as Mtb hypoxia inh inactive, SARS 3CLpro inh inactive, FadD28 FP inh inactive, BioA inh inactive and DUSP3 inh inactive.
`COc1ccc(-c2c(C)n([O-])c3c([n+]2=O)CCCC3)cc1` gave Mtb hypoxia inh inactive, SARS 3CLpro inh inactive, FadD28 FP inh inactive, BioA inh inactive and DUSP3 inh 51.5.
`CC1CN(c2ccc([N+](=O)[O-])c(NCCOc3ccccc3)c2)CC(C)N1` (centres undefined) gave Mtb hypoxia inh inactive, SARS 3CLpro inh inactive, FadD28 FP inh inactive, BioA inh inactive and DUSP3 inh 51.5.
COc1ccc(C(=O)NCCc2c[nH]c3ccccc23)cc1S(=O)(=O)N1CCCCC1C (centres undefined) was read as Mtb hypoxia inh inactive, FadD28 FP inh 61.6 and BioA inh inactive.
For CC(=O)Oc1cccc(N2C(=O)c3ccc(C(=O)O)cc3C2=O)c1 the results were Mtb hypoxia inh inactive, SARS 3CLpro inh inactive, FadD28 FP inh inactive, BioA inh inactive and DUSP3 inh inactive.
For CC(=O)Nc1ccc(/C=N\NC(=O)CNS(=O)(=O)c2ccc([N+](=O)[O-])cc2)cc1 the results were SARS 3CLpro inh inactive, FadD28 FP inh 9.3, BioA inh inactive and DUSP3 inh inactive.
Screening CCCn1nc(NS(=O)(=O)c2cccc3nonc23)c2cc3cccc(C)c3nc21 returned Mtb hypoxia inh inactive, SARS 3CLpro inh inactive, FadD28 FP inh 9.9, BioA inh inactive and DUSP3 inh inactive.
`Fc1ccc(NN=C2CC(c3ccccc3)Oc3ccccc32)c(F)c1` (centres undefined) gave Mtb hypoxia inh inactive.
For Cn1c(N/N=C2\CCCc3ccccc32)nc2c1c(=O)n(Cc1ccc(F)cc1)c(=O)n2C the results were SARS 3CLpro inh inactive, FadD28 FP inh inactive and DUSP3 inh 60.
For O=C(NC1CCCCC1)C(c1ccco1)N(Cc1cccs1)C(=O)Cn1nnc2ccccc21 (centres undefined) the results were Mtb hypoxia inh inactive, SARS 3CLpro inh inactive, FadD28 FP inh inactive and DUSP3 inh inactive.
`O=C(NC1CCOC1)c1cc(COc2cccc(C(F)(F)F)c2)on1` (centres undefined) gave Mtb hypoxia inh inactive, SARS 3CLpro inh inactive, FadD28 FP inh inactive, BioA inh inactive and DUSP3 inh 51.2.
Screening COc1ccc(C2Nc3ccccc3C(=O)N2NC(C)=O)c(OC)c1 (centres undefined) returned Mtb hypoxia inh inactive, SARS 3CLpro inh inactive, FadD28 FP inh inactive, BioA inh inactive and DUSP3 inh 53.
For CON=Cc1c(C(=O)OC)nn(-c2ccccc2)c1Cl the results were Mtb hypoxia inh inactive.
O=C1CCC(C(=O)N2CCCC(C(=O)c3ccc4ccccc4c3)C2)=NN1 (centres undefined) was read as Mtb hypoxia inh inactive, SARS 3CLpro inh inactive, FadD28 FP inh inactive, BioA inh inactive and DUSP3 inh 50.4.
CSc1nc2ccccc2n1C(=O)NC1CCCCC1 was read as Mtb hypoxia inh inactive, SARS 3CLpro inh inactive, FadD28 FP inh inactive, BioA inh inactive and DUSP3 inh inactive.
Screening O=C(C1CCCCC1)N1CC[C@H]2[C@H](CO)Nc3ccc(Br)cc3[C@H]21 returned BioA inh inactive.
C=CCCOC1OC(C)C(O)CC1O (centres undefined) was read as Mtb hypoxia inh inactive.
